According to the OligoGym collection:
Also: reference of the scale not given here.

Each sequence was assayed against ULK1 (assay: pooled miR-30 sensor sort-seq; sequence = guide strand). Details: shRNA.
TTTTTGTCTGTTATGTGGCGTG gave a sensor-assay potency score (higher = more potent) of -0.361.
Sequence TTCTTCTTGTTAATGCACTTGA has a sensor-assay potency score (higher = more potent) of 0.0356.
For ATGTGTATGTACAAACACCAGG, the sensor-assay potency score (higher = more potent) was -1.55.
Work on TTGCTCTGGAGGTACCGCGCGA yielded a sensor-assay potency score (higher = more potent) of -0.555.
In the case of TTGTACAGCTCATTCAGCCTGC, the sensor-assay potency score (higher = more potent) is reported as 0.11.
With ATCAAGAGAACATTCAACCAGG the sensor-assay potency score (higher = more potent) was -0.0767.
In the case of TTGCGGGAGAACTCGAACTTGC, the sensor-assay potency score (higher = more potent) is reported as -0.945.
With TTGTTCTTCTCGTAGAACAGGC the sensor-assay potency score (higher = more potent) was -0.479.
Work on TTCAGGTACAGCACCAGCTGTT yielded a sensor-assay potency score (higher = more potent) of -0.477.
Work on TTGCAAAGAAAAACACACGTGT yielded a sensor-assay potency score (higher = more potent) of 0.333.
For TTGAACAAAGAACTGCCTCTGC, the sensor-assay potency score (higher = more potent) was 1.01.
With TTCTTCTCGTAGAACAGGCGCA the sensor-assay potency score (higher = more potent) was -0.466.

These sequences were tested against UMOD in the same assay as above. Details: shRNA.
TATACTGCACTCCTCACACGTC gave a sensor-assay potency score (higher = more potent) of -0.701.
With ATCAGTGATGTTGAAGTCCTGT the sensor-assay potency score (higher = more potent) was 0.164.
In the case of TAGAGCACTGACCATTGGCTGT, the sensor-assay potency score (higher = more potent) is reported as -0.936.
TTTCATTCCTCGTCAACACTGT was tested, and the sensor-assay potency score (higher = more potent) was 0.582.
TCGATTTGCAGTCCTCGTCTAT gave a sensor-assay potency score (higher = more potent) of -0.657.
TTCCTCGTCAACACTGTCCCAC was tested, and the sensor-assay potency score (higher = more potent) was 0.0538.
For TAGTTGAGTCTCTAGTGTGTGG, the sensor-assay potency score (higher = more potent) was -0.521.
TAGACTAGGTCATAGTTTCCAG gave a sensor-assay potency score (higher = more potent) of -0.219.
For TTGTAGACGTAGTAGCCGCCGG, the sensor-assay potency score (higher = more potent) was -1.04.
TTGCACTTTTCATTCATGGTGT was tested, and the sensor-assay potency score (higher = more potent) was 0.244.
TTGCAGTCCTCGTCTATACTGC was tested, and the sensor-assay potency score (higher = more potent) was -0.687.
Sequence TTGAAGTCCTGTTTGCACTGGC has a sensor-assay potency score (higher = more potent) of 0.829.
